Laboratory results published in PMC7862700, “An all-to-all approach to the identification of sequence-specific readers for epigenetic DNA modifications on cytosine”.

Key:
Assay in all cases: DAPPL (digital affinity profiling via proximity ligation, sequencing); 10 mM Tris-HCl pH 7.5, 50 mM NaCl, 1 mM DTT, 4% glycerol, room temperature, 30 min; GST-TFs on glutathione beads, 16-mer random dsDNA library, 0.1% formaldehyde crosslink after washing; high values mean tight binding
HSF1 = HSF1 (Homo sapiens, UniProt Q00613 1-529); details: protein: recombinant; tags: N-terminal GST; chain copies: 3; dsDNA, one strand shown
Method in brief: (§1)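 Yeast served to express human transcription factors as GST fusions, which were then captured on glutathione beads and labelled with DNA barcodes. Pooled with a tag-only sample, they were incubated with 200 nmole of a 16-mer random double-stranded DNA library for 30 min at room temperature in Tris/NaCl/DTT/glycerol buffer, washed, crosslinked with 0.1% formaldehyde, ligated by proximity, amplified by PCR and sequenced. Dividing each hexamer's read frequency for a factor by its frequency for the tag-only sample gives the binding signal.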

CRX = CRX (Homo sapiens, UniProt O43186 1-299); details: protein: recombinant; tags: N-terminal GST; dsDNA, one strand shown
Method in brief: as §1

ETV2 = target: T1, ETV2 (Homo sapiens, UniProt O00321 1-342); details: protein: recombinant; tags: N-terminal GST; dsDNA, one strand shown
T1 sequence: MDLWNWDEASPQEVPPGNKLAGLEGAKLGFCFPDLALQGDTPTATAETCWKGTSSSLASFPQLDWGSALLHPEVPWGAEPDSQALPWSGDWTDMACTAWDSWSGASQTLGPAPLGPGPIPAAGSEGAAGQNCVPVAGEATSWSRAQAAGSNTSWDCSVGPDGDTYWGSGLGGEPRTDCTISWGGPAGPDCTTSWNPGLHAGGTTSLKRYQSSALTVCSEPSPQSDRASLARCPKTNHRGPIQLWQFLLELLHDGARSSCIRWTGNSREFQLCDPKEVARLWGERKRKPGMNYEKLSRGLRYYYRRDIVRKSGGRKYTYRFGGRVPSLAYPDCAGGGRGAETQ
Method in brief: as §1

ELK1 = target: T2, ELK1 (Homo sapiens, UniProt P19419 1-428); details: protein: recombinant; tags: N-terminal GST; dsDNA, one strand shown
T2 sequence: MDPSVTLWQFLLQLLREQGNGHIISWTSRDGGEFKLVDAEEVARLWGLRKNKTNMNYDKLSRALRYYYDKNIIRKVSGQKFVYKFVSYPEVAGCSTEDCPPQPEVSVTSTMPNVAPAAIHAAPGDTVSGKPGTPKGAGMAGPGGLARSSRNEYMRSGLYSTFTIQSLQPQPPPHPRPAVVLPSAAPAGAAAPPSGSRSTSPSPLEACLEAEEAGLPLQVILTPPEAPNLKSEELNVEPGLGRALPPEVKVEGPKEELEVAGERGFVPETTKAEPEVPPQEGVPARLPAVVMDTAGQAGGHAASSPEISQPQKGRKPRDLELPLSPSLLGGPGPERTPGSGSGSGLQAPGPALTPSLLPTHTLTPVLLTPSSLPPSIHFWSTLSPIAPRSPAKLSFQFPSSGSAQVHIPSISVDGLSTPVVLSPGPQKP
Method in brief: as §1

EHF = target: T3, EHF (Homo sapiens, UniProt Q9NZC4 1-300); details: protein: recombinant; tags: N-terminal GST; dsDNA, one strand shown
T3 sequence: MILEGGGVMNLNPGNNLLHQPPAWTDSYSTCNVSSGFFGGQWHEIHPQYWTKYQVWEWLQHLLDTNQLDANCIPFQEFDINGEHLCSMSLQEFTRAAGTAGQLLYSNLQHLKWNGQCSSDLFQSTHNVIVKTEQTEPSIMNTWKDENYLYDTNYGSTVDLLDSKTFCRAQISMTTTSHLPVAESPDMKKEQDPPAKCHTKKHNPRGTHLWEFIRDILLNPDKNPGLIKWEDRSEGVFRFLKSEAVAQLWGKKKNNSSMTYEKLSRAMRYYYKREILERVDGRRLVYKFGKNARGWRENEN
Method in brief: as §1

SPI1 = SPI1 (Homo sapiens, UniProt P17947 1-270); details: protein: recombinant; tags: N-terminal GST; dsDNA, one strand shown
Method in brief: as §1

ELK3 = target: T4, ELK3 (Homo sapiens, UniProt P41970 1-407); details: protein: recombinant; tags: N-terminal GST; dsDNA, one strand shown
T4 sequence: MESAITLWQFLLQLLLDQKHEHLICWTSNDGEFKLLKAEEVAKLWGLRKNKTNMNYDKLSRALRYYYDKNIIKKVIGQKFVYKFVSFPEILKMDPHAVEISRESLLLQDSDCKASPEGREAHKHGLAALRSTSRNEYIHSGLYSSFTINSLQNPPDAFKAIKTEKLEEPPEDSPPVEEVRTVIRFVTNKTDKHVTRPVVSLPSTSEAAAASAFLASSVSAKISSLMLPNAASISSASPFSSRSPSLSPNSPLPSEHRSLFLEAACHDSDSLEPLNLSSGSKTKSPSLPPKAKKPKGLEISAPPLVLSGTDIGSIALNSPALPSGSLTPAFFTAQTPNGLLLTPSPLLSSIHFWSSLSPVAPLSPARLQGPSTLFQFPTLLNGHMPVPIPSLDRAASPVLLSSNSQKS
Method in brief: as §1

ELF3 = target: T5, ELF3 (Homo sapiens, UniProt P78545 1-371); details: protein: recombinant; tags: N-terminal GST; dsDNA, one strand shown
T5 sequence: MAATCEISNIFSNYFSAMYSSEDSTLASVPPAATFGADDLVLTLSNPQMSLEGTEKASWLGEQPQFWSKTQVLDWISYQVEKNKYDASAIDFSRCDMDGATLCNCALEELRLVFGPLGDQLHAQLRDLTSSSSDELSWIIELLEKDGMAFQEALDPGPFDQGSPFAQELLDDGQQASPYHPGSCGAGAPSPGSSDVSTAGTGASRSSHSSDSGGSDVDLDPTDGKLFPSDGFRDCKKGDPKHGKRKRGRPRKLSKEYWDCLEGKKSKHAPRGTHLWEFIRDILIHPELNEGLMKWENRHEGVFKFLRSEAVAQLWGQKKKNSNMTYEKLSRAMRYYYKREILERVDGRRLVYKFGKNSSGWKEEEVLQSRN
Method in brief: as §1

SPDEF = target: T6, SPDEF (Homo sapiens, UniProt O95238 1-335); details: protein: recombinant; tags: N-terminal GST; dsDNA, one strand shown
T6 sequence: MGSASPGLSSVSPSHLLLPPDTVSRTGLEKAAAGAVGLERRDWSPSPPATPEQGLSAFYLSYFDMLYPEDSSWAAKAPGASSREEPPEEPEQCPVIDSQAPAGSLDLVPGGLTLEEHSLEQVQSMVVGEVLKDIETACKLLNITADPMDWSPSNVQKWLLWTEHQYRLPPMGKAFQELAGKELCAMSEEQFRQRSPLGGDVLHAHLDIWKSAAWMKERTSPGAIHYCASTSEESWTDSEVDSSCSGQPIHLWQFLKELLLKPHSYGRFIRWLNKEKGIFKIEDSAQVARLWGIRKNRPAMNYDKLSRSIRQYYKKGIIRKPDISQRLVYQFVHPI
Method in brief: as §1

ELF1 = ELF1 (Homo sapiens, UniProt P32519 1-619); details: protein: recombinant; tags: N-terminal GST; dsDNA, one strand shown
Method in brief: as §1

ETV3L = target: T7, ETV3L (Homo sapiens, UniProt Q6ZN32 1-361); details: protein: recombinant; tags: N-terminal GST; dsDNA, one strand shown
T7 sequence: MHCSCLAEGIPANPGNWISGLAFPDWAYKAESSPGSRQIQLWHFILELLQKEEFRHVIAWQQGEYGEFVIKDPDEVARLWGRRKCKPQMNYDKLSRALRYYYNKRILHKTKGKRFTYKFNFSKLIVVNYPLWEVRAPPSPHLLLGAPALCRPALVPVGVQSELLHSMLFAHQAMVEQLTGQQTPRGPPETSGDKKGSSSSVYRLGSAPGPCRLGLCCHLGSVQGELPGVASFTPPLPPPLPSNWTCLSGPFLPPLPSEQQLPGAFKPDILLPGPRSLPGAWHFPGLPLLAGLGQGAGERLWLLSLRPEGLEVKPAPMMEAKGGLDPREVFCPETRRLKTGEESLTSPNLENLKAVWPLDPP
Method in brief: as §1

ETS2 = target: T8, ETS2 (Homo sapiens, UniProt P15036 1-469); details: protein: recombinant; tags: N-terminal GST; dsDNA, one strand shown
T8 sequence: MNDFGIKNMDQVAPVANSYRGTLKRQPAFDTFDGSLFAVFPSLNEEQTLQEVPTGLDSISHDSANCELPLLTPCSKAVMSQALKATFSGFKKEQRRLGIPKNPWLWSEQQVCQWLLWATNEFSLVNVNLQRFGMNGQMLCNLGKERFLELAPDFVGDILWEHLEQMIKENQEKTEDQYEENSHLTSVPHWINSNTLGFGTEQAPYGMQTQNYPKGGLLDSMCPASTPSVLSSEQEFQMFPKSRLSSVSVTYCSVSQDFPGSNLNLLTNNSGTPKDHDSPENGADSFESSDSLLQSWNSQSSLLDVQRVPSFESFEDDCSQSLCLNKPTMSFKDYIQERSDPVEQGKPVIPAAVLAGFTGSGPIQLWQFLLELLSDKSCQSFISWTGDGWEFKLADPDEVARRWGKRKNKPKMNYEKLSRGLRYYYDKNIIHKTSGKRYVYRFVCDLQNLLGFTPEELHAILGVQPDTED
Method in brief: as §1

ETV7 = target: T9, ETV7 (Homo sapiens, UniProt Q9Y603 1-341); details: protein: recombinant; tags: N-terminal GST; dsDNA, one strand shown
T9 sequence: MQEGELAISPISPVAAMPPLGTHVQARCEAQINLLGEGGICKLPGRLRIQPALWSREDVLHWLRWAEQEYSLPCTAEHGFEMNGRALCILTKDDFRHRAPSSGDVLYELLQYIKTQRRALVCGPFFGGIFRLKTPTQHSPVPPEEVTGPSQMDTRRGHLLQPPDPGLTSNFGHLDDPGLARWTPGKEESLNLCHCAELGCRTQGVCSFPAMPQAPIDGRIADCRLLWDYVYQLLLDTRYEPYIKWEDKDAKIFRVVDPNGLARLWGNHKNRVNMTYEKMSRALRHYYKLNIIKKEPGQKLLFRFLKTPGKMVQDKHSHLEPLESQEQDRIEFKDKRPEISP
Method in brief: as §1

ETV6 = ETV6 (Homo sapiens, UniProt P41212 1-452); details: protein: recombinant; tags: N-terminal GST; dsDNA, one strand shown
Method in brief: as §1

Sequence of CRX (O43186 whole entry): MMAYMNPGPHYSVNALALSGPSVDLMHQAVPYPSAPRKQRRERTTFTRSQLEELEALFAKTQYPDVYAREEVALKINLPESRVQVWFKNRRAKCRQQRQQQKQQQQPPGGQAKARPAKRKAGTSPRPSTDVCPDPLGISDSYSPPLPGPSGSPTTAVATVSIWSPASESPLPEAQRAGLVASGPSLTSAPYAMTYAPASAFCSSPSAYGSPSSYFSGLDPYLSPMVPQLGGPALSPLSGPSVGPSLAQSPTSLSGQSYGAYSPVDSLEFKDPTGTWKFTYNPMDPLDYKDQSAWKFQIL
Sequence of HSF1 (Q00613 whole entry, the tested form may be a part): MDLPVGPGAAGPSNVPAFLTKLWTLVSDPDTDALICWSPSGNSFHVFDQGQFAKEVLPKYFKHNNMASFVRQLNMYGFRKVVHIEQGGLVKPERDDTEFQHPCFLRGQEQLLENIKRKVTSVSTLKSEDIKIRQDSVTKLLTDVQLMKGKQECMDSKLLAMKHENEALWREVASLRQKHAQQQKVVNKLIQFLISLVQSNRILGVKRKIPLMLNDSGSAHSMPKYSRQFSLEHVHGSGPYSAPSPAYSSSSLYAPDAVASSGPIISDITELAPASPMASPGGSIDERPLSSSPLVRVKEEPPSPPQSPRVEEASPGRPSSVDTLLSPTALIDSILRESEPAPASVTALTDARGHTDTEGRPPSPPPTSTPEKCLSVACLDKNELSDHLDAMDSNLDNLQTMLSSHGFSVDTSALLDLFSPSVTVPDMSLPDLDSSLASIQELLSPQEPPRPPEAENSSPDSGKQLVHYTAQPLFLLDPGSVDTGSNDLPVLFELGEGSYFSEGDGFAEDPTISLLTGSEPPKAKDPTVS
Sequence of ETV6 (P41212 whole entry): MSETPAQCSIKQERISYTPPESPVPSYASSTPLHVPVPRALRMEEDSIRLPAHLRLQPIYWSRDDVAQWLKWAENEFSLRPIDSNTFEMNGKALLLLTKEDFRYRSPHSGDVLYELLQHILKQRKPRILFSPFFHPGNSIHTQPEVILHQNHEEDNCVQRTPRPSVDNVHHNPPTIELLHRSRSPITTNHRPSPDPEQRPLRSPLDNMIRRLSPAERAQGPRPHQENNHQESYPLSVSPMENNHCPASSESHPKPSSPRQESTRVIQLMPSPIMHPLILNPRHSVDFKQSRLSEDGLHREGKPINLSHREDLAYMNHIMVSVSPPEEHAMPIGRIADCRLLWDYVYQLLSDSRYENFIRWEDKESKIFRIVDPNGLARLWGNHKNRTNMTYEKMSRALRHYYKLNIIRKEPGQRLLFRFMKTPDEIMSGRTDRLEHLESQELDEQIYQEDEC
Sequence of ELF1 (P32519 whole entry): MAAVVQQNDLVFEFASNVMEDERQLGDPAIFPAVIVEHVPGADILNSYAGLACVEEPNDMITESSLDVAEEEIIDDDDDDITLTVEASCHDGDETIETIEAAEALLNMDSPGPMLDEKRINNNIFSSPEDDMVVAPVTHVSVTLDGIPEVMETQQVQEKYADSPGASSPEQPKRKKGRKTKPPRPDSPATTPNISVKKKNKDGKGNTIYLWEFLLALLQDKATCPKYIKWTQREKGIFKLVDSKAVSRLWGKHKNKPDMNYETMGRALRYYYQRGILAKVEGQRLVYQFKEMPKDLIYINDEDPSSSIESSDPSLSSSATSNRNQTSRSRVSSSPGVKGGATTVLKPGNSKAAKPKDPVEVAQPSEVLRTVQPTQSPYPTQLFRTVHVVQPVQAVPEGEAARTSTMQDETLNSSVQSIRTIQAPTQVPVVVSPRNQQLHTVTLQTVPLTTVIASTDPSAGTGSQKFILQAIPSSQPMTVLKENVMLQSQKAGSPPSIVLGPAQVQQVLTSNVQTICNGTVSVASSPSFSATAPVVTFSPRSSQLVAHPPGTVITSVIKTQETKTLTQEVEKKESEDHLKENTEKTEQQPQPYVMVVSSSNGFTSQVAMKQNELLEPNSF

GCATTA was tested, and the binding signal (HSF1) was 1.16 fold enrichment (6-mer frequency, TF over GST control) and the binding signal (CRX) was 1.64 fold enrichment (6-mer frequency, TF over GST control).
With ACCAGA the binding signal (HSF1) was 1.55 fold enrichment (6-mer frequency, TF over GST control), the binding signal (ETV2) was 1.01 fold enrichment (6-mer frequency, TF over GST control) and the binding signal (CRX) was 1.06 fold enrichment (6-mer frequency, TF over GST control).
With TCCAGA the binding signal (HSF1) was 3.36 fold enrichment (6-mer frequency, TF over GST control) and the binding signal (CRX) was 1.5 fold enrichment (6-mer frequency, TF over GST control).
For AGATCA, the binding signal (HSF1) was 1.21 fold enrichment (6-mer frequency, TF over GST control), the binding signal (ETV2) was 1.03 fold enrichment (6-mer frequency, TF over GST control) and the binding signal (CRX) was 1.31 fold enrichment (6-mer frequency, TF over GST control).
For AGAATG, the binding signal (ELK1) was 1.01 fold enrichment (6-mer frequency, TF over GST control), the binding signal (EHF) was 1.02 fold enrichment (6-mer frequency, TF over GST control) and the binding signal (SPI1) was 1.01 fold enrichment (6-mer frequency, TF over GST control). The binding signal (ELK3) was 1.01 fold enrichment (6-mer frequency, TF over GST control), the binding signal (HSF1) was 2.08 fold enrichment (6-mer frequency, TF over GST control) and the binding signal (ETV2) was 1.01 fold enrichment (6-mer frequency, TF over GST control). The binding signal (ELF3) was 1.05 fold enrichment (6-mer frequency, TF over GST control) and the binding signal (CRX) was 1.09 fold enrichment (6-mer frequency, TF over GST control).
In the case of GCGATT, the binding signal (HSF1) is reported as 1.23 fold enrichment (6-mer frequency, TF over GST control), the binding signal (ELF3) is reported as 1.04 fold enrichment (6-mer frequency, TF over GST control) and the binding signal (CRX) is reported as 1.51 fold enrichment (6-mer frequency, TF over GST control).
For CAGATC, the binding signal (HSF1) was 1.09 fold enrichment (6-mer frequency, TF over GST control), the binding signal (ETV2) was 1.02 fold enrichment (6-mer frequency, TF over GST control) and the binding signal (CRX) was 1.13 fold enrichment (6-mer frequency, TF over GST control). The binding signal (SPDEF) was 1.07 fold enrichment (6-mer frequency, TF over GST control).
In the case of GGCTTT, the binding signal (ELF1) is reported as 1.04 fold enrichment (6-mer frequency, TF over GST control), the binding signal (EHF) is reported as 1.05 fold enrichment (6-mer frequency, TF over GST control) and the binding signal (ELK3) is reported as 1.11 fold enrichment (6-mer frequency, TF over GST control). The binding signal (HSF1) was 1.11 fold enrichment (6-mer frequency, TF over GST control), the binding signal (ETV2) was 1.15 fold enrichment (6-mer frequency, TF over GST control) and the binding signal (CRX) was 1.47 fold enrichment (6-mer frequency, TF over GST control). For the same sequence, the binding signal (ETV3L) was 1.03 fold enrichment (6-mer frequency, TF over GST control), the binding signal (ETS2) was 1.03 fold enrichment (6-mer frequency, TF over GST control) and the binding signal (SPDEF) was 1 fold enrichment (6-mer frequency, TF over GST control). The binding signal (ETV7) was 1.16 fold enrichment (6-mer frequency, TF over GST control) and the binding signal (ETV6) was 1.06 fold enrichment (6-mer frequency, TF over GST control).
